Source: PubChem BioAssay (NCI)
Compounds without any hit were thinned out: in the full panel of roughly 83,000, 20% have a hit.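 For each line, cells grew in 96-well plates with the test compound present at a single concentration for 48 hours.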 The source made the active and inactive calls. Rule for the calls: active = growth percent below 10; inactive = the rest.

Columns and labels:
Experiment in all cases: NCI-60 one-dose screen, 48 h (100 = growth as untreated, 0 = no growth, -100 = all killed)
HCT-15 colon = conditions: 10 µM unless noted
HT29 colon = conditions: 10 µM unless noted
SNB-75 CNS = conditions: 10 µM unless noted
SNB-19 CNS = conditions: 10 µM unless noted
U251 CNS = conditions: 10 µM unless noted
PC-3 prostate = conditions: 10 µM unless noted
SK-MEL-5 melanoma = conditions: 10 µM unless noted
UACC-62 melanoma = conditions: 10 µM unless noted
LOX IMVI melanoma = conditions: 10 µM unless noted
SK-MEL-28 melanoma = conditions: 10 µM unless noted
SK-MEL-2 melanoma = conditions: 10 µM unless noted
EKVX NSCLC = conditions: 10 µM
SN12C renal = conditions: 10 µM unless noted
UO-31 renal = conditions: 10 µM unless noted
TK-10 renal = conditions: 10 µM unless noted
ACHN renal = conditions: 10 µM unless noted
CAKI-1 renal = conditions: 10 µM unless noted
A498 renal = conditions: 10 µM unless noted
CCRF-CEM leukemia = conditions: 10 µM
MOLT-4 leukemia = conditions: 10 µM unless noted

Measured: growth

CCCC(=O)NNc1[nH]c(-c2cc(OC)c(OC)c(OC)c2)cc1C(=O)OCC
inactive: HCT-15 colon 116% | HT29 colon 114% | SNB-75 CNS 114% | SNB-19 CNS 110% | U251 CNS 103% | PC-3 prostate 111% | SK-MEL-5 melanoma 112% | UACC-62 melanoma 102% | LOX IMVI melanoma 105% | SK-MEL-28 melanoma 122% | SK-MEL-2 melanoma 103% | EKVX NSCLC 103% | SN12C renal 108% | UO-31 renal 88.7% | TK-10 renal 74.1% | ACHN renal 81% | CAKI-1 renal 73.1% | A498 renal 120%
active: CCRF-CEM leukemia 9.44% | MOLT-4 leukemia 1.13%

CCOP1(=O)CC(C)=C(Cl)C(P(=O)(O)O)C1 (stereo not given)
active: CCRF-CEM leukemia -35.6%
inactive: HCT-15 colon 98.3% | HT29 colon 104% | SNB-75 CNS 82.4% | SNB-19 CNS 106% | U251 CNS 99.7% | PC-3 prostate 95.6% | SK-MEL-5 melanoma 109% | UACC-62 melanoma 95.5% | LOX IMVI melanoma 94.1% | SK-MEL-28 melanoma 93.7% | SK-MEL-2 melanoma 109% | EKVX NSCLC 102% | SN12C renal 99.3% | UO-31 renal 42.5% | TK-10 renal 117% | ACHN renal 101% | CAKI-1 renal 110% | A498 renal 113% | MOLT-4 leukemia 89.9%

O=C(N/N=C/c1ccccc1Cl)c1cccc2ccccc12
inactive: HCT-15 colon 102% | HT29 colon 105% | SNB-75 CNS 83.1% | SNB-19 CNS 98.3% | U251 CNS 98.4% | PC-3 prostate 99.6% | SK-MEL-5 melanoma 104% | UACC-62 melanoma 99.8% | LOX IMVI melanoma 103% | SK-MEL-28 melanoma 95.4% | SK-MEL-2 melanoma 108% | EKVX NSCLC 99.6% | SN12C renal 94.9% | UO-31 renal 91.5% | TK-10 renal 113% | ACHN renal 105% | CAKI-1 renal 96.8% | A498 renal 85.4% | CCRF-CEM leukemia 88.3% | MOLT-4 leukemia 112%

COC1NC(Cl)=C(C#N)C(C#N)(C#N)C1(C)C (stereo not given)
inactive: HCT-15 colon 121% | HT29 colon 108% | SNB-75 CNS 105% | SNB-19 CNS 115% | U251 CNS 105% | PC-3 prostate 122% | SK-MEL-5 melanoma 111% | UACC-62 melanoma 98.9% | LOX IMVI melanoma 98.7% | SK-MEL-28 melanoma 124% | SK-MEL-2 melanoma 99.1% | EKVX NSCLC 86.4% | SN12C renal 104% | UO-31 renal 85.5% | TK-10 renal 113% | ACHN renal 105% | CAKI-1 renal 104% | A498 renal 110% | CCRF-CEM leukemia 109% | MOLT-4 leukemia 89.2%

CCc1ccc(C(=Nc2ccc(N(C)C(=O)CN3CCN(C)CC3)cc2)c2c(O)[nH]c3ccc(C(=O)OC)cc23)cc1
active: HCT-15 colon -73.2% | HT29 colon -66.3% | SNB-75 CNS -97.3% | SNB-19 CNS -84.9% | U251 CNS -75.1% | PC-3 prostate -60.9% | SK-MEL-5 melanoma -98.1% | UACC-62 melanoma -57.5% | LOX IMVI melanoma -93.9% | SK-MEL-28 melanoma -87.3% | SK-MEL-2 melanoma -55.4% | EKVX NSCLC -17.4% | SN12C renal -57.4% | UO-31 renal -94.9% | TK-10 renal -64.7% | ACHN renal -69.1% | CAKI-1 renal -82.9% | A498 renal -82.2% | CCRF-CEM leukemia -15.5% | MOLT-4 leukemia -37.6%

CCCCCCCCCCCCCCCC[n+]1cccc(C#N)c1
active: CCRF-CEM leukemia -26% | MOLT-4 leukemia -13.3%
inactive: HCT-15 colon 13.1% | HT29 colon 27.1% | SNB-75 CNS 74.8% | SNB-19 CNS 26.4% | U251 CNS 29.7% | PC-3 prostate 25.1% | SK-MEL-5 melanoma 58.3% | UACC-62 melanoma 83.9% | LOX IMVI melanoma 12.4% | SK-MEL-28 melanoma 83% | SK-MEL-2 melanoma 97.7% | EKVX NSCLC 98% | SN12C renal 96.9% | UO-31 renal 67.6% | TK-10 renal 69.3% | ACHN renal 39.2% | CAKI-1 renal 73% | A498 renal 86.6%

COc1ccc(Cn2cc3c(c2-c2ccc(O)cc2)CCc2cnoc2-3)cc1
inactive: HCT-15 colon 21.3% | HT29 colon 19.9% | SNB-75 CNS 19.1% | SNB-19 CNS 47.1% | U251 CNS 27.6% | PC-3 prostate 27% | SK-MEL-5 melanoma 19.2% | UACC-62 melanoma 44.5% | LOX IMVI melanoma 35.4% | SK-MEL-28 melanoma 54.3% | SK-MEL-2 melanoma 43.7% | EKVX NSCLC 28.3% | SN12C renal 40.8% | UO-31 renal 35.4% | TK-10 renal 72.8% | ACHN renal 34.1% | CAKI-1 renal 15.3% | CCRF-CEM leukemia 14.1% | MOLT-4 leukemia 24.3%
active: A498 renal -1.96%
